Bioassay records: PubChem BioAssay, National Center for Advancing Translational Sciences (NCATS)
Shown are actives, neighbours in structure and some others; about 12% of the full set was active somewhere.
L3MBTL1 inh = inhibitors of human L3MBTL1; Q9Y468; Potency, µM (highest dose often 57.1 µM), usual class: inhibitors; AlphaScreen L3MBTL1–H3K9me1 peptide binding; hit rate 0.66% among 230,000; AID 485360; note: nearly all actives have a fitted effect of over 60% in size
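AlphaScreen assay: L3MBTL1 (50 nM final) was preincubated 30 min at room temperature with biotinylated H3(1-15)K9me1 peptide (75 nM final), then 30 min with library compounds; streptavidin donor and nickel chelate acceptor beads (10 ug/mL final) added, 30 min dark.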
G9a inh = inhibitors of human histone lysine methyltransferase G9a; AID 504332; Potency, µM (top dose mostly 102 µM), hits mostly inhibitors; Q96KQ7; G9a H3K9 monomethylation, AlphaScreen, 2 h; hit rate 8.8% among 350,000; note: nearly all actives have a fitted effect of over 75% in size
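Compounds were preincubated with 20 nM G9a for 15 min, after which biotinylated H3K9 peptide (500 nM) and SAM (20 uM) started a 2 h room-temperature reaction. Monomethylated product was quantified by antibody-based AlphaScreen chemiluminescence.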
JMJD2A Tudor inh = blocks the human JMJD2A Tudor domain | AlphaScreen JMJD2A-Tudor / H3K4me3 peptide binding | Potency, µM (series often up to 114 µM), hits mostly inhibitors | hit rate 4.4% among 390,000 | AID 504339; note: nearly all actives have a fitted effect of over 50% in size
Target sequence (O75164 whole entry, looked up, the tested form may be a part): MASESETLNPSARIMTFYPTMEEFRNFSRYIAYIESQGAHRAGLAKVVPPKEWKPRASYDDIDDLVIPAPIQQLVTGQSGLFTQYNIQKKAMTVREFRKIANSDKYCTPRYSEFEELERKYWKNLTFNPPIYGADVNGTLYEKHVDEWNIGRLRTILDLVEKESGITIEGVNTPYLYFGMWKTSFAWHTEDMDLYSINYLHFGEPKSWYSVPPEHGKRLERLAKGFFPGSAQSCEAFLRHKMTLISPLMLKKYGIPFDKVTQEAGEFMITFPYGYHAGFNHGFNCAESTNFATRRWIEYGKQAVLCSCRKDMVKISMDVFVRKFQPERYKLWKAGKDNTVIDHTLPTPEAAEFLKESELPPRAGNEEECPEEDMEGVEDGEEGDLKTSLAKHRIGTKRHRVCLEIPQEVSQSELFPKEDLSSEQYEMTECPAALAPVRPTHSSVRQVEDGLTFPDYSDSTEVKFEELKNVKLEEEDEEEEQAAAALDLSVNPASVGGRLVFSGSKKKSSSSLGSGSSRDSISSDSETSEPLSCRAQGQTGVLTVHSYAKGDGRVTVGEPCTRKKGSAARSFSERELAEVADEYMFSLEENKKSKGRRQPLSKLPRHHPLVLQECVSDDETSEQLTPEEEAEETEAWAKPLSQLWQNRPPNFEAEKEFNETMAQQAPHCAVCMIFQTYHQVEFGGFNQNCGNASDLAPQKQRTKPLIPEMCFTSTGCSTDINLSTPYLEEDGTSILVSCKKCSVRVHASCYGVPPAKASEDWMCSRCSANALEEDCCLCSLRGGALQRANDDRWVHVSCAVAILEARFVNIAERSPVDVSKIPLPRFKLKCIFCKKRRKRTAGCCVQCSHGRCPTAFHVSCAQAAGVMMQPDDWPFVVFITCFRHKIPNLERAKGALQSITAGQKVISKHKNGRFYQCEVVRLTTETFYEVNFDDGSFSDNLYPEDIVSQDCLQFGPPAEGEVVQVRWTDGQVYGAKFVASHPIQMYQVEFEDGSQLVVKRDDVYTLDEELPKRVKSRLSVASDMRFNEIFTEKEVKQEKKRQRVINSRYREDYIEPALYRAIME
Sfp PPTase inh = inhibitors of Bacillus subtilis Sfp phosphopantetheinyl transferase | Biochemical Sfp PPTase activity, qHTS | Potency, µM, usual class: inhibitors | hit rate 3.5% among 310,000 | AID 1490;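 note: the enzyme is Sfp with the accession as filed and its product quenches rhodamine fluorescence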
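Step 1, compound plus 15 nM Sfp-PPTase, 15 min, room temperature. Step 2, add rhodamine-CoA (5 uM) and BHQ-2-YbbR (12.5 uM). Step 3, read 525/598 nm fluorescence at 0 and 30 min.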
BAZ2B block = blocks human BAZ2B. Q9UIF8. AlphaScreen BAZ2B-H3K14Ac peptide displacement. Potency, µM (doses to about 114 µM), usual class: inhibitors. hit rate 4.4% among 360,000; note: nearly all actives have a fitted effect of over 60% in size
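Multi-concentration screen (max 110 uM) measuring displacement of acetylated histone H3 peptide from BAZ2B by AlphaScreen, using 50 nM protein, 50 nM peptide and 10 ug/mL streptavidin donor plus Ni-chelate acceptor beads.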
HP1b binding inh = inhibitors of HP1-beta chromodomain binding to methylated histone tails. P83916. AlphaScreen HP1-beta / biotin-H3K9me3 peptide binding. Potency, µM (titrated, usually from 114 µM), hits mostly inhibitors. hit rate 0.56% among 390,000. AID 540317; note: nearly all actives have a fitted effect of over 70% in size
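HP1-beta protein (50 nM final) preincubated 30 min at room temperature with biotinylated H3(1-18)K9me3 peptide (50 nM) in PBS pH 7.4, 0.01% Tween-20, then compound added for 30 min. AlphaScreen streptavidin donor/nickel chelate acceptor beads (10 ug/mL final), 30 min dark, luminescence read.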
Hits are given with their value; . = inactive; ? = inconclusive; / = no result shown; [ ] = dose if it differs, or a comment. Calls come from the whole dose curve; as a rule, active = well fitted curve in the direction sought with a large enough effect; inconclusive = small, poorly fitted or top-dose-only effect, or another doubt; inactive = no such curve, though single readings can be large; an effect the other way counts as inactive or inconclusive.

SMILES	L3MBTL1 inh	G9a inh	JMJD2A Tudor inh	Sfp PPTase inh	BAZ2B block	HP1b binding inh
O=C(/C=C/c1ccccc1Cl)N(Cc1ccc(Cl)cc1)C1CCS(=O)(=O)C1 (configuration not stated)	.	.	.	.	.	.
Oc1ccc(C2CNCc3sccc32)cc1O (configuration not stated)	.	3µM	50µM	/	.	?
CCCCn1cc(S(=O)(=O)c2ccc(C)c(C)c2)c(=O)c2cc(F)c(N3CCN(C)CC3)cc21	/	.	.	/	.	.
O=C(Oc1ccc(C(=S)N2CCOCC2)cc1)c1cc([N+](=O)[O-])cc([N+](=O)[O-])c1	/	35µM	.	.	.	.
Cc1ccc(S(=O)c2snnc2C)cc1 (configuration not stated)	/	.	.	.	.	.
CCC[C@H](NC(=O)[C@H](Cc1ccc(O[S+](=O)([O-])O)cc1)NC(=O)OC(C)(C)C)C(=O)NCC(=O)N[C@@H](Cc1c[nH]c2ccccc12)C(=O)N[C@@H](CCC)C(=O)N[C@@H](CC(=O)OCCc1ccccc1)C(=O)O	/	/	/	.	/	/
Cn1c(SCC(=O)c2ccc3c(c2)Cc2ccccc2-3)nnc1-c1ccccc1	.	35.5µM	.[11.4 µM]	79.4µM	?	.
Cc1c(C(=O)NNS(=O)(=O)c2ccccc2)sc(=S)n1C	.	.	8.9µM	.	?	.
O=C(N/N=C/C=C/c1ccco1)c1cccc([N+](=O)[O-])c1	.	?	.	.	.	.
CCOc1ccccc1C=NN1CCCCCC1	/	/	45µM	/	/	?
CC(=O)N1CCC2(CC1)C(C#N)=C(N)Oc1c2sc2nc(C)cc(C)c12	.	11µM	.	.	.	.
CC(Sc1nc2cc([N+](=O)[O-])ccc2n1-c1ccc(F)cc1)C(=O)NCc1ccc2c(c1)OCO2 (configuration not stated)	.	?	?	2.24µM	?	.
CN(C)c1ccc(CN(C(=O)COc2ccc(Br)cc2)C2CCS(=O)(=O)C2)cc1 (configuration not stated)	.	50.1µM	39.8µM	.	44.7µM	.
Cc1cc(O)c(N)c(C)c1Cl	/	?	.[11.4 µM]	56.2µM	?	?
CCN(CC)C(=O)CSc1nnc(-c2cnccn2)n1-c1ccccc1	.	.	.	.	.	.
O=C(/C(=C/O)N=Nc1ccccc1)c1ccncc1	/	.	?	.	?	.
Cc1cccc(N=N/C(=C\O)C(=O)c2cccs2)c1	?	28.2µM	25.1µM	.	11.2µM	?
CCOC(=O)COn1c(=O)c(=O)n(O)c2ccccc21	.	44.7µM	50.1µM	.	.	.
C=CCSc1nnc(-c2cccc3ccccc23)o1	7.9µM	/	13µM	/	/	.
O=c1ccc2c(o1)/C(=C/C=C(Cl)Cl)CCC2	.	?	.	40µM	.	.
CCOc1cc(/C=C2\CCCC(C(=O)C(F)(F)F)=C2O)ccc1O	.	20µM	.	.	.	.
CCN(Cc1ccccc1)C(=O)C1CCN(CC2CC=CCC2)CC1 (configuration not stated)	.	7.94µM	3.16µM	.	?	?
CCOC(=O)c1c(C)[nH]c(N=Nc2ccc(C)cc2)c1C	/	?	40µM	20µM	45µM	?
CN(C)c1nc(N)c2ncc(=S)[nH]c2n1	.	1.78µM	3.16µM	50.1µM	.	.
COc1ccc(C(=O)N2CC(=O)Nc3ccc(F)cc3C2c2ccc(F)cc2)c(OC)c1 (configuration not stated)	/	.	.	/	.	.
SMILES	L3MBTL1 inh	G9a inh	JMJD2A Tudor inh	Sfp PPTase inh	BAZ2B block	HP1b binding inh
O=c1cc(CO)oc(C(Nc2ccccn2)c2ccccc2F)c1O (configuration not stated)	/	/	22.4µM	/	/	?
CCCCCN1C(=O)/C(=C/c2c(N3CCc4ccccc4C3)nc3ccccn3c2=O)SC1=S	/	/	40µM	/	/	?
CCC(=O)Nc1ccc(NC(=O)c2ccc3c(c2)OCO3)cc1	/	?	.	.	.	.
COC(=O)C/C=C\[C@@H](C)[C@@H](/C=N\OCC[C@@H]1C=C[C@H](OC(C)=O)[C@H](COC(C)=O)O1)OC	/	/	/	1µM	/	/
Cc1ccc(CNc2oc(-c3cccs3)nc2C#N)cc1	?	50.1µM	.	.	?	?
Cc1cccc2cc(C(c3nnnn3C(C)(C)C)N3CCN(C(=O)c4ccco4)CC3)c(=O)[nH]c12 (configuration not stated)	.	?	.	56.2µM	.	.
CC(=O)NNC(=O)c1sc(=S)n(C)c1C	.	.	.	.	.	.
Cc1ccc(C(=O)N/C(=C/C=C\c2ccccc2)C(=O)NCc2ccco2)cc1	.	44.7µM	.	.	.	.
O=C(CC(c1cccs1)N1Cc2ccccc2C1=O)Nc1cccc(F)c1 (configuration not stated)	/	.	.	/	.	.
Cn1c(SCc2ccccc2Cl)nc(=O)c2c1NC(=O)CC2c1cc(F)ccc1F (configuration not stated)	/	.	.	/	.	.
COc1ccc(N2CCN(C(=O)CCc3c(C)nc4cc(-c5ccc(OC)cc5OC)nn4c3C)CC2)cc1	/	?	.	/	17.8µM	.
COc1ccc(N(C)C(=O)c2cn(C3CCCCC3)c(=O)c3c2c2ccccc2n3C)cc1	/	.	?	/	.	.
COc1ccc(CNC(=O)c2cccn2-c2nnc(N3CCCC3)s2)c(OC)c1	/	.	.	/	.	.
CCOC(=O)C1=C(C)N=c2s/c(=C\c3ccc(OC(C)=O)c(OCC)c3)c(=O)n2C1/C=C/c1ccccc1 (configuration not stated)	.	.	45µM	45µM	.	.
CC1CN(C(=O)N2CCC(C(=O)NC3CCCCCC3)CC2)c2cc(Cl)ccc2O1 (configuration not stated)	/	?	.	/	.	?
O=C(NCc1cccs1)c1nn(-c2ccccc2)nc1CO	/	.	.	/	.	.
Oc1ccc(/C=N/N(c2ccccc2)c2ccccc2)cc1O	/	.	56µM	.	.	?
COc1cccc(-c2nc(N3CCNCC3)c3ccccc3n2)c1	/	/	/	.	/	/
Cc1ccc2scc(N3CCN(c4ccccc4)CC3)c(=O)c2c1	/	?	44.7µM	/	?	.
O=[N+]([O-])c1ccc(/C=N/Nc2nc(N3CCCC3)nc(N3CCCC3)n2)o1	/	.	.	.	.	.
CCOc1ccc(-c2cc(CCCC(=O)NCCc3ccc(SC)cc3)no2)cc1	/	.	.	/	.	.
O=C(Cc1ccc(Cl)cc1)NCCc1cnc[nH]1	/	.	.	.	.	.
O=C1C=C(c2ccc3cc[nH]c3c2)C[C@@H](c2ccc3c(c2)OCO3)C1	32µM	.[0.501 µM]	56µM	/	50µM	?
O=C(CC1=NC2(CCCC2)Cc2ccccc21)N1CCOCC1	.	?	?	.	50µM	.
CCN(CC(=O)Nc1c(F)cccc1F)C(=O)c1cc([N+](=O)[O-])ccc1N1CCCCC1	.	14µM	.	/	.	.
CC(C)C(c1nnnn1C(C)(C)C)N1CCOCC1 (configuration not stated)	.	39.8µM	39.8µM	.	.	.
CC(C)(C)C(=O)NCCc1csc2nc(-c3ccc(F)cc3)nn12	/	.	.	/	.	.
